In the library only some 9.3% were active in any assay of this set; here they are far more common.
Vaccinia mCherry = inhibitors of vaccinia virus infection (mCherry reporter signal); Vaccinia virus mCherry reporter infection, fluorescence; Potency, µM (series often up to 36.5 µM), for inactives: at the top dose activity change, negative = inhibition, actives largely listed as inhibitors; actives 0.63% (n = 310,000); AID 720579; calls by dose curve; tested in A549 cells; also: potency is read from the fitted curve at half-maximal effect; nearly all actives have a fitted effect of over 35% in size
HCMV inh = blocks human cytomegalovirus replication. HFF cells, HCMV-luciferase reporter, 72 h; active compounds read low. activity change, negative = inhibition, % at 57.5 µM. actives 4.5% (n = 410,000). AID 1259415; in the data active = activity change below about -60%; inconclusive = no clear call, values can overlap the other calls; inactive = above about -39%
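Screen run at 2 compound doses on HFFs infected with reporter HCMV, MOI 1 PFU/cell. Luciferase activity from cell lysates at 72 h post infection gave inhibition relative to buffer-only and Salinomycin wells.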
FMDV antiviral = blocks foot and mouth disease virus | FMDV antiviral cell-based qHTS | Potency, µM (series often up to 57.9 µM), for the others: top-dose activity change, negative = inhibition, most hits filed as inhibitors | actives 1.2% (n = 410,000); calls by dose curve; tested in HEK293T cells; also: read-out not given here; potency is read from the fitted curve at half-maximal effect; nearly all actives have a fitted effect of over 45% in size
HCV inh = blocks hepatitis C virus; Huh7.5.1 HCVcc-Cre infection, luciferase reporter, 44 h; Potency, µM (highest dose often 41.8 µM), for inactives: top-dose activity change, negative = inhibition, most hits filed as inhibitors; AID 651820; actives 3.4% (n = 340,000); also: potency is read from the fitted curve at half-maximal effect
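Luciferase read-out (15 sec integration) after a 15 min room-temperature substrate step quantifies HCVcc-Cre infection. Cells, 1,000 per well, had compound added 4 h post-plating, then virus at ~0.5 moi, and were cultured 44 h.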
VACV Venus inh = inhibitors of vaccinia virus (Venus reporter); Potency, µM (top dose mostly 36.5 µM), for the others: at the highest dose activity change, negative = inhibition, hits mostly inhibitors; Vaccinia virus Venus reporter expression, fluorescence; AID 720580; actives 0.46% (n = 330,000); calls by dose curve; tested in A549 cells; also: potency is read from the fitted curve at half-maximal effect; nearly all actives have a fitted effect of over 30% in size
Sm TGR inh = S. mansoni TGR enzyme inhibition | Q962Y6 | purified TGR, DTNB reduction, TNB absorbance 405 nm | Potency, µM (highest dose often 114 µM), without a hit: at the top dose activity change, negative = inhibition, most hits filed as inhibitors | actives 3% (n = 360,000) | AID 485364; also: potency is read from the fitted curve at half-maximal effect; nearly all actives have a fitted effect of over 60% in size
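First, TGR (20 nM dispensed) and NADPH were mixed with compound. Second, a 15 min room-temperature incubation followed. Third, further NADPH and then DTNB were added to start the reaction. Finally, TNB absorbance was monitored kinetically.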
* hit, by the source's call; i = inactive; ? = inconclusive; . = not tested or not shown; ! = not confirmed by another sample; [ ] = dose if it differs, or a comment. Unless noted, calls follow the shape of the dose curve; as a rule, active = well fitted curve in the direction sought with a large enough effect; inconclusive = small, poorly fitted or top-dose-only effect, or another doubt; inactive = no such curve, though single readings can be large; an effect the other way counts as inactive or inconclusive. % is scaled to controls: 0 for no effect and ±100 for the full control effect.

SMILES | Vaccinia mCherry | HCMV inh | FMDV antiviral | HCV inh | VACV Venus inh | Sm TGR inh
COCCNS(=O)(=O)c1ccc(-c2ccc(C)cc2)cc1 | . | -63.5* | 4.0% | ? | . | -0.3%
Cc1ccc(NC(=O)NNS(=O)(=O)c2ccc(Br)cc2)cc1 | . | 37.6 | -17.1% | 13.7% | -9.1% | -16.3%
Cc1ccc(S(=O)(=O)c2nc(-c3ccccc3Cl)oc2N(C)C)cc1 | -8.3% | . | 24.9% | 20µM* | ? | -9.1%
O=C(c1ccco1)N1CCN(Cc2nc3cc(Cl)ccc3c(=O)[nH]2)CC1 | i | 21.5 | -11.0% | 6.0% | -0.4% | -29.5%
Cc1c(CN2CCC(C(=O)Nc3ccc(Oc4ccccc4)nc3)CC2)cnn1C | . | ? | 41.7% | -29.7% | . | 1.6%
COc1ccc(CN2C(=O)C(n3ccc4ccccc43)c3cc(F)ccc32)cc1 (centres undefined) | . | 14.4 | . | . | . | .
COc1ccc(CN2C(=O)C(CC(=O)NCc3cccs3)CC(C(=O)N(C)C)=C2C)cc1 (centres undefined) | -9.9% | 5.5 | -15.3% | . | -14.7% | .
COc1ccccc1OC(=O)c1cc2ccccc2oc1=O | -21.8% | 22.6 | 19.1% | 33.9% | 5.2% | -21.3%
O=C(Nc1ccc(C(=O)N2CCN(c3ccccc3F)CC2)cc1)C1=CSCCO1 | . | -60.5* | 24.1% | 19.1% | . | -2.8%
O=C(NCc1ccco1)c1ccc(Cn2c(=O)c3ccccc3n(Cc3cccc(F)c3)c2=O)cc1 | . | -23.5 | 0.0% | -27.1% | . | 3.1%
CCc1ccc(NC(=O)CSc2nc3c(c(=O)[nH]2)CN(Cc2ccc(C)cc2)CC3)cc1 | -14.7% | -4.0 | -7.6% | . | -1.2% | 5.1%
NC(=S)N=Nc1c(O)n(Cc2ccc(F)cc2)c2ccccc12 | . | -30.5 | ? | ? | . | -0.7%
CC(=O)Nc1ccc(NC(=O)c2ccc(OCc3c(C)noc3C)cc2)cc1 | -7.6% | 11.2 | -7.4% | 1.5% | -8.3% | .
O=C(CCN1C(=O)c2ccccc2C1=O)C1=NN[C@@H]2C(=O)N(c3ccc4c(c3)OCO4)C(=O)[C@H]12 | -11.4% | 31.1 | 5.7% | 17.9% | -1.5% | 25.1µM*
O=C(NC(=S)NNC(=O)c1cnccn1)c1ccc(Cl)cc1 | -19.7%[7.34 µM] | 93.9 | 23.8% | ? | -13.5%[7.34 µM] | 13.7%
O=C(NCc1ccco1)C(c1ccc(F)cc1)N(CC1CCCO1)C(=O)Cn1nnc2ccccc21 (centres undefined) | . | 84.7 | -2.2% | 1.8% | -10.8% | 5.8%
CN(C)c1ccc(C=C2C(=O)NC(=O)NC2=O)cc1 | i | -11.4 | -9.6% | 4.4% | 1.7% | .
O=C(N/N=C/c1cccc([N+](=O)[O-])c1)c1cc2ccccc2o1 | -1.1% | 1.5 | -3.7% | 11.2µM* | -24.7% | -1.8%
Cn1nc(-c2ccc(C(=O)Nc3ccc(F)cc3)cc2)c2ccccc2c1=O | -0.5% | -29.8 | 39.8µM* | ? | -5.3% | 3.5%
O=C(O)CCSc1nnc(-c2ccc3c(c2)OCO3)o1 | -18.2% | -75.4* | -15.3% | -5.2% | -10.0% | -26.4%
Cc1ccc(-c2nnc(N3CCN(C(=O)CN4CCOCC4)CC3)c3ccccc23)cc1 | . | 11.1 | -2.4% | 10µM*! | . | -23.2%
O=C(C1CCCN(C2CC(=O)N(c3ccc(Cl)cc3)C2=O)C1)N1CCCC1 (centres undefined) | i | -17.1 | -4.3% | 5.5% | -10.1% | 39.8µM*
COC(=O)C1C=CC(OC2OC(COC(C)=O)C(OC(C)=O)C(OC(C)=O)C2OC(C)=O)n2c(=O)n(-c3ccccc3)c(=O)n21 (centres undefined) | 10µM* | -97.7* | 25.1µM* | 10µM* | ? | .
COC(=O)c1ccc(C2=NOC(C)(c3sc(-c4ccc(Cl)cc4)nc3C)C2)cc1 (centres undefined) | -12.8% | 46.3 | -7.5% | -7.7%[8.37 µM] | -1.1% | ?
Cc1oc(C(C)(C)C)cc1C(=O)NC(Cc1ccccc1)C(=O)O (centres undefined) | -9.5% | -77.2* | 8.6% | 13.1% | 3.6% | 0.0%
SMILES | Vaccinia mCherry | HCMV inh | FMDV antiviral | HCV inh | VACV Venus inh | Sm TGR inh
O=c1[nH]cnc2c1C(c1ccccc1)c1c(nc[nH]c1=O)O2 | -11.7% | -31.1 | -12.3% | 5.0% | -10.4% | 5.5%
S=C(N/N=C1\CCc2ccccc21)NC1CCCCC1 | . | -24.8 | 7.6% | 8.91µM* | . | -24.6%
N#Cc1ccc(Cl)cc1NC(=O)COC(=O)c1ccc2c(c1)OCCO2 | -10.1% | 35.9 | -8.3% | 16.9% | -4.4% | -6.9%
O=C(N/N=C/c1ccccc1C(=O)O)c1cc(-c2ccc3c4c(cccc24)CC3)n[nH]1 | -25.3% | -61.2* | -6.8% | -2.2% | -2.1% | -2.8%
CN(c1ccccc1)S(=O)(=O)c1ccc(Cl)c(C(=O)Nc2ccc(N3CCOCC3)cc2)c1 | -13.3% | -24.0 | -14.8% | 15.8µM* | -14.8% | -4.7%
COc1cnc(-c2ccccn2)nc1N(C)C | ? | -98.8* | -9.9% | ? | -27.4% | -2.6%
Cc1ccc(S(=O)(=O)n2nc(-c3ccco3)nc2N)cc1 | -12.8% | -67.2* | 4.3% | 18.3% | -10.4% | ?
Cc1nnc2ccc(N3CCN(C(=O)c4ccccc4)CC3)nn12 | 8.0% | 7.8 | -16.7% | 13.3% | -1.4% | -5.6%
Cc1cccc(CCNC(=O)c2cccc(N3CCCC3=O)c2)c1 | . | -7.8 | 49.3% | -13.7% | . | -8.5%
O=C(Nc1ccc(Nc2ccccc2)cc1)c1ccc(F)cc1 | -17.4% | -28.5 | -2.5% | 10µM* | -19.1% | 0.0%
O=c1cc(CSc2ccc(Cl)cc2)[nH]c2[nH]n(-c3ccccc3)c(=O)c12 | i | -14.5 | -5.4% | -10.3% | -7.4% | 44.7µM*
COc1cc(C2CC(=O)N(Cc3ccc(F)cc3)c3ccccc3S2)cc(OC)c1OC (centres undefined) | -27.4% | -82.2* | 14.1µM* | . | -23.4% | 8.9%
CC(C)(C)OC(=O)NCc1ccc(CNC(=O)c2[nH]cnc2C(=O)Nc2ccccc2F)cc1 | ? | -32.4 | 20µM* | . | ? | .
CC(C)(C)OCC(O)CN1CCN(C(=O)c2ccccc2)CC1 (centres undefined) | -8.0% | -33.2 | -14.6% | 14.5% | -6.4% | 0.8%
COc1ccc(/C(C)=N/NC(=O)c2cccc(S(=O)(=O)N3CCCC3)c2)c(O)c1 | 5.62µM* | -90.3* | -25.6% | 3.16µM* | ? | -1.5%
Cc1ccccc1N1CCN(C2CCCN(C(=O)c3cn4cccc(C)c4n3)C2)CC1 (centres undefined) | . | -32.0 | 44.7µM* | 11.2µM* | . | 15.5%
O=C(c1ccoc1)N1CCN(c2cc(-c3ccccc3)nc3cc(-c4ccc(Br)cc4)nn23)CC1 | -20.4% | -63.0* | 22.4µM* | . | -24.1% | .
O=C1CC(c2ccccc2)CC(O)=C1C=NCCN1CCN(C(=O)Nc2ccccc2)CC1 (centres undefined) | . | -33.7 | -9.4% | 7.7% | . | -21.3%
O=C(NNC(=O)c1ccccc1OCc1ccccc1)c1ccccc1O | 7.08µM* | -88.4* | 8.3% | ? | ? | -23.4%
COCC(C)NC(=S)Nc1ccccc1[N+](=O)[O-] (centres undefined) | -4.3% | 21.9 | 9.1% | 6.0% | -9.9% | 39.8µM*

Screening data from PubChem.
